Experimental data: paper PMC7862700, “An all-to-all approach to the identification of sequence-specific readers for epigenetic DNA modifications on cytosine”

Assays:
Experiment in all cases: DAPPL (digital affinity profiling via proximity ligation, sequencing); 10 mM Tris-HCl pH 7.5, 50 mM NaCl, 1 mM DTT, 4% glycerol, room temperature, 30 min; GST-TFs on glutathione beads, 16-mer random dsDNA library, 0.1% formaldehyde crosslink after washing; high values mean tight binding
Conditions in all cases: protein: recombinant; tags: N-terminal GST; dsDNA, one strand shown
ERF = molecular target: T1, ERF (Homo sapiens, UniProt P50548 1-548)
T1 sequence: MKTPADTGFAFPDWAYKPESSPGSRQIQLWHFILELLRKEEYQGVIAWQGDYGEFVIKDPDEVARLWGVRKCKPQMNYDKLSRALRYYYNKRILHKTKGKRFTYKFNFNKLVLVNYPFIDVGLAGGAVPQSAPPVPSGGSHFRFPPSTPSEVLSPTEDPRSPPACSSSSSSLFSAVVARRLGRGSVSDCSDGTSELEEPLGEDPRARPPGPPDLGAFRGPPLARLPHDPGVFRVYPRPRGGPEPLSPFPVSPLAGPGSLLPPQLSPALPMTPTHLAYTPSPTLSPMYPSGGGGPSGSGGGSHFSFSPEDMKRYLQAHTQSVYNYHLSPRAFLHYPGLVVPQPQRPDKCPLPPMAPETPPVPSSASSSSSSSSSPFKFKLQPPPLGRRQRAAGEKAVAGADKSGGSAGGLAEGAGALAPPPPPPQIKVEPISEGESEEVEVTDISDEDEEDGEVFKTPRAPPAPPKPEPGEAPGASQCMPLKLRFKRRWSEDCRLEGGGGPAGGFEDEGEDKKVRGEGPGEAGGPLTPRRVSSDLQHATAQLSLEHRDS
How it was run: (§1)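 Binding signal is defined as a hexamer's read frequency for one factor over its frequency for the tag-only sample. To obtain reads, GST-fused human transcription factors were expressed in yeast, captured on glutathione beads, barcoded with DNA and pooled with that sample. Pools met 200 nmole of a 16-mer random double-stranded DNA library in Tris/NaCl/DTT/glycerol buffer for 30 min at room temperature before washing, 0.1% formaldehyde crosslinking, proximity ligation (BsaI/T4 ligase, 1 h, 37 °C), PCR and Illumina NextSeq500 sequencing.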

ETV3L = molecular target: T2, ETV3L (Homo sapiens, UniProt Q6ZN32 1-361)
T2 sequence: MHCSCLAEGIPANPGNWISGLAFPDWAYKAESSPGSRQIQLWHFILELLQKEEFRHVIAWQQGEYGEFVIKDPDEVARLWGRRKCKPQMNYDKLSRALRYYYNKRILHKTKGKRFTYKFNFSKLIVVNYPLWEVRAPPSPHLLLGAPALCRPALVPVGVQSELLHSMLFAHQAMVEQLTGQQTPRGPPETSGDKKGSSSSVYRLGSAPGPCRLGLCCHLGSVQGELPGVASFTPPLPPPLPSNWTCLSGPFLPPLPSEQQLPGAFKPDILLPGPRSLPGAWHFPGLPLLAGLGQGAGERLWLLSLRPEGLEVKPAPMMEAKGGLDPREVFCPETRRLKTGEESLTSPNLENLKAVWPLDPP
How it was run: as §1

ETS2 = molecular target: T3, ETS2 (Homo sapiens, UniProt P15036 1-469)
T3 sequence: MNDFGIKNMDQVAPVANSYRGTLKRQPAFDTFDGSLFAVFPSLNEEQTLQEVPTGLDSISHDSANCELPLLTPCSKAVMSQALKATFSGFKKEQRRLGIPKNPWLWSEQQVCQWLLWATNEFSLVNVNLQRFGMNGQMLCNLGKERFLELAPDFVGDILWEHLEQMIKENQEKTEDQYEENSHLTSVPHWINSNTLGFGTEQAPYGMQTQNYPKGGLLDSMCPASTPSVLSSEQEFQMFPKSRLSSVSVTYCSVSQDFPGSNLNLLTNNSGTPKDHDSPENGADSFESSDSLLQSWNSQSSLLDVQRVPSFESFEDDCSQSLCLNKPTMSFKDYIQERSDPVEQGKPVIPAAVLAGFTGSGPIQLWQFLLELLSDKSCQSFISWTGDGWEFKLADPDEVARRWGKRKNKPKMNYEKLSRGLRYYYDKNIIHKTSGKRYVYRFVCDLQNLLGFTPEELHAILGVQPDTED
How it was run: as §1

SPDEF = molecular target: T4, SPDEF (Homo sapiens, UniProt O95238 1-335)
T4 sequence: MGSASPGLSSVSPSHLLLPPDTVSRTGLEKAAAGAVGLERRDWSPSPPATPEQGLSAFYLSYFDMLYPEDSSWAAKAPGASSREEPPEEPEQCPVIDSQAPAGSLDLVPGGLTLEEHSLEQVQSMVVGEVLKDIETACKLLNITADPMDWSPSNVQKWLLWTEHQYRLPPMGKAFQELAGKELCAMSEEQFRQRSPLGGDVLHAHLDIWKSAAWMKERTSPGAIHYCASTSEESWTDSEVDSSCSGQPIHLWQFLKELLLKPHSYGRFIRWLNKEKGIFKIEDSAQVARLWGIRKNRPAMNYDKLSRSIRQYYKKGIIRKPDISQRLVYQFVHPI
How it was run: as §1

ETV7 = molecular target: T5, ETV7 (Homo sapiens, UniProt Q9Y603 1-341)
T5 sequence: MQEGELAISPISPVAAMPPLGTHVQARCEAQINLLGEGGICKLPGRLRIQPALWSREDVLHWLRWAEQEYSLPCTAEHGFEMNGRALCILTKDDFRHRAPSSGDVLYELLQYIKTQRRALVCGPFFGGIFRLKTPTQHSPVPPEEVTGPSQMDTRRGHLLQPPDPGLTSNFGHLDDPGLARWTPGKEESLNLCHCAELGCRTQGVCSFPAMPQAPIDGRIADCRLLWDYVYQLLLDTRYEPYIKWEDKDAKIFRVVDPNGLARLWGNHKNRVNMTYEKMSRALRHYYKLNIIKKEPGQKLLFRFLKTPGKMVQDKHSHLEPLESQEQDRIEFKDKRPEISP
How it was run: as §1

ELF5 = molecular target: T6, ELF5 (Homo sapiens, UniProt Q9UKW6-2 1-255)
T6 sequence: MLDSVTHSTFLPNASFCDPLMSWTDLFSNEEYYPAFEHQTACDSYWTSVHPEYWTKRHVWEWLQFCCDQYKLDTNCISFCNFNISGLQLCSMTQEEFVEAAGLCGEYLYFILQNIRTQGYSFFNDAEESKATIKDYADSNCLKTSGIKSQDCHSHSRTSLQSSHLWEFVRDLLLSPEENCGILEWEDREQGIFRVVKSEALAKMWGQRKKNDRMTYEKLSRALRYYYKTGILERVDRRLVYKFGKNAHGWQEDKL
How it was run: as §1

ETV3 = molecular target: T7, ETV3 (Homo sapiens, UniProt P41162-2 1-143)
T7 sequence: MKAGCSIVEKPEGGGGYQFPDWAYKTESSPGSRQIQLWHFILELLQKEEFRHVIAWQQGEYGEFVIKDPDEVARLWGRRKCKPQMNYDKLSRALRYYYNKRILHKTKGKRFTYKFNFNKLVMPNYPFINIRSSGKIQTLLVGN
How it was run: as §1

ETV6 = ETV6 (Homo sapiens, UniProt P41212 1-452)
Chain of ETV6 (P41212 whole entry): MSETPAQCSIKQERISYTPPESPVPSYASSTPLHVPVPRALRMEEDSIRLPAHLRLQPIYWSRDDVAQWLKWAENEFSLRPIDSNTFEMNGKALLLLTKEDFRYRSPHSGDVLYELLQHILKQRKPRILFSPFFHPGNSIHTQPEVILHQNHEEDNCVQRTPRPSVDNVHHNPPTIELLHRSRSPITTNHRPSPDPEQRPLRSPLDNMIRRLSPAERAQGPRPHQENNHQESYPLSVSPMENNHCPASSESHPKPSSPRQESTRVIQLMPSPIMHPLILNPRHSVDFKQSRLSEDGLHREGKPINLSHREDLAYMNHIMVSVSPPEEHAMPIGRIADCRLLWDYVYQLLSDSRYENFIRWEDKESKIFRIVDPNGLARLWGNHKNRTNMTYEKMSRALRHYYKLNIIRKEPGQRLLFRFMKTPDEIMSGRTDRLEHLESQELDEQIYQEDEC
How it was run: as §1

Row | Sequence | binding signal (ERF) | binding signal (ETV3L) | binding signal (ETS2) | binding signal (SPDEF) | binding signal (ETV7) | binding signal (ELF5) | binding signal (ETV3) | binding signal (ETV6)
1 | AACTTT | 1.27 fold enrichment (6-mer frequency, TF over GST control) | 1.26 fold enrichment (6-mer frequency, TF over GST control) | 1.2 fold enrichment (6-mer frequency, TF over GST control) | 1.17 fold enrichment (6-mer frequency, TF over GST control) | 1.2 fold enrichment (6-mer frequency, TF over GST control) | 1.3 fold enrichment (6-mer frequency, TF over GST control) | 1.4 fold enrichment (6-mer frequency, TF over GST control) | 1.22 fold enrichment (6-mer frequency, TF over GST control)
2 | ATCCTC | 1.34 fold enrichment (6-mer frequency, TF over GST control) | 1.53 fold enrichment (6-mer frequency, TF over GST control) | 1.41 fold enrichment (6-mer frequency, TF over GST control) | 1.56 fold enrichment (6-mer frequency, TF over GST control) | 1.46 fold enrichment (6-mer frequency, TF over GST control) | 1.95 fold enrichment (6-mer frequency, TF over GST control) | 1.51 fold enrichment (6-mer frequency, TF over GST control) | 1.37 fold enrichment (6-mer frequency, TF over GST control)
3 | TTGTTA | 1.28 fold enrichment (6-mer frequency, TF over GST control) | 1.35 fold enrichment (6-mer frequency, TF over GST control) | 1.34 fold enrichment (6-mer frequency, TF over GST control) | 1.26 fold enrichment (6-mer frequency, TF over GST control) | 1.35 fold enrichment (6-mer frequency, TF over GST control) | 1.29 fold enrichment (6-mer frequency, TF over GST control) | 1.3 fold enrichment (6-mer frequency, TF over GST control) | 1.33 fold enrichment (6-mer frequency, TF over GST control)
4 | ATTTAA | 1.21 fold enrichment (6-mer frequency, TF over GST control) | 1.19 fold enrichment (6-mer frequency, TF over GST control) | 1.28 fold enrichment (6-mer frequency, TF over GST control) | 1.24 fold enrichment (6-mer frequency, TF over GST control) | 1.27 fold enrichment (6-mer frequency, TF over GST control) | 1.1 fold enrichment (6-mer frequency, TF over GST control) | 1.13 fold enrichment (6-mer frequency, TF over GST control) | 1.21 fold enrichment (6-mer frequency, TF over GST control)
5 | AAAGCA | 1.1 fold enrichment (6-mer frequency, TF over GST control) | 1.1 fold enrichment (6-mer frequency, TF over GST control) | 1.05 fold enrichment (6-mer frequency, TF over GST control) | 1.06 fold enrichment (6-mer frequency, TF over GST control) | 1.15 fold enrichment (6-mer frequency, TF over GST control) | 1.07 fold enrichment (6-mer frequency, TF over GST control) | 1.07 fold enrichment (6-mer frequency, TF over GST control) | 1.05 fold enrichment (6-mer frequency, TF over GST control)
6 | CCCTTA | 1.32 fold enrichment (6-mer frequency, TF over GST control) | 1.41 fold enrichment (6-mer frequency, TF over GST control) | 1.34 fold enrichment (6-mer frequency, TF over GST control) | 1.38 fold enrichment (6-mer frequency, TF over GST control) | 1.23 fold enrichment (6-mer frequency, TF over GST control) | 1.2 fold enrichment (6-mer frequency, TF over GST control) | 1.39 fold enrichment (6-mer frequency, TF over GST control) | 1.24 fold enrichment (6-mer frequency, TF over GST control)
7 | TACCAA | 1.14 fold enrichment (6-mer frequency, TF over GST control) | 1.08 fold enrichment (6-mer frequency, TF over GST control) | 1.18 fold enrichment (6-mer frequency, TF over GST control) | 1.17 fold enrichment (6-mer frequency, TF over GST control) | 1.13 fold enrichment (6-mer frequency, TF over GST control) | 1.09 fold enrichment (6-mer frequency, TF over GST control) | 1.13 fold enrichment (6-mer frequency, TF over GST control) | 1.17 fold enrichment (6-mer frequency, TF over GST control)
8 | CTCCCG | 1.42 fold enrichment (6-mer frequency, TF over GST control) | 1.43 fold enrichment (6-mer frequency, TF over GST control) | 1.52 fold enrichment (6-mer frequency, TF over GST control) | 1.65 fold enrichment (6-mer frequency, TF over GST control) | 1.73 fold enrichment (6-mer frequency, TF over GST control) | 1.74 fold enrichment (6-mer frequency, TF over GST control) | 1.53 fold enrichment (6-mer frequency, TF over GST control) | 1.57 fold enrichment (6-mer frequency, TF over GST control)
